PV pol inh – poliovirus RdRp elongation inhibitors, primary screen, biochemical, fluorescence polarization, total intensity; Genome polyprotein (Poliovirus type 1 (strain Mahoney)), P03300; 150,000 tested, 0.66% active; % elongation, % (compound at 16.7 µg/mL); poliovirus polymerase elongation; hits give low values; in the data active = % elongation below about 90%
MbtI inh – MbtI salicylate synthase inhibitors, primary screen, biochemical, fluorescence intensity. purified MbtI enzyme, fluorescence intensity read-out. inhibition, % (concentration not given with the values). 100,000 tested, 0.89% active. AID 493033, 2011; in the data active = inhibition mostly above about 56%, no sharp cut-off; inactive = mostly below about 77%
Target sequence (P9WFX0 whole entry, looked up): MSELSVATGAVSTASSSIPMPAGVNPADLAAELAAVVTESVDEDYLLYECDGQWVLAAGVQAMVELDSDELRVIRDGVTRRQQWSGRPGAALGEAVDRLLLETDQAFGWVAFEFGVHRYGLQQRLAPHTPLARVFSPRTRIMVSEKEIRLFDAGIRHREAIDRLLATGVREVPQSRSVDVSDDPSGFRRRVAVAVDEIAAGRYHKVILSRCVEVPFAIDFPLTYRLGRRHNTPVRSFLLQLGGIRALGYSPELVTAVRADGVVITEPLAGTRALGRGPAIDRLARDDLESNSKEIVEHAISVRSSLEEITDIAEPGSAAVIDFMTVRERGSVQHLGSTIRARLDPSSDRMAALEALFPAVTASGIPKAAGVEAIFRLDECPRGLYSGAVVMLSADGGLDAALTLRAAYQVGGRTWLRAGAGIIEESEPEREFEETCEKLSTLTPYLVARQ
Mtb MenB inh – M. tuberculosis MenB inhibitors, primary screen, biochemical, absorbance. 1,4-dihydroxy-2-naphthoyl-CoA synthase (Mycobacterium tuberculosis (strain ATCC 25618 / …. MenB enzyme assay, absorbance read-out. inhibition, % (test concentration not listed). 100,000 tested, 0.43% active. AID 540299, 2011; in the data active = inhibition above about 21%, passing the limit was not always enough
AID504770 – growth inhibition of E. coli YBA685, primary screen, V. cholerae RctB inhibitors. E. coli YBA685 rctB-dependent plasmid, OD600 growth, 3 h; hits give low values. z-score (test concentration not listed). 130,000 tested, 0.27% active. AID 504770, 2011; in the data active = z-score below about -2, passing the limit was not always enough
Hits are given with their value; i = inactive; nt = not tested or not shown; ! = repeats disagree. Only some compounds are listed: those with a hit (about 1.4% of all), similar ones and a draw of the others.

SMILES	PV pol inh	MbtI inh	Mtb MenB inh	AID504770
CN1C(=O)NC(=O)/C(=C\C=C\c2ccccc2)C1=O	i	84.5	i	i
NS(=O)(=O)c1ccc(-n2ncc(Cl)c(Cl)c2=O)cc1	86	i	i	i
Nc1cc(Cl)c(N2CCOCC2)cc1N1CCOCC1	nt	nt	nt	i
O=C1CC(Sc2ccc3ccccc3c2)C2COC1O2 (stereo not drawn)	84	nt	i	i
CC(C)C(=O)Nc1cccc2nsnc12	i	nt	i	i
CCCc1nc(=S)c2ccccc2[nH]1	i	91.5	i	i
Cc1cc(S(=O)(=O)NCc2ccc3c(c2)CCO3)c(C)s1	nt	nt	nt	i
COc1cccc(Oc2ccc(C(F)(F)F)cc2Nc2nc3ccccc3o2)c1	81.0	i	i	i
O=C(CSC1CCS(=O)(=O)C1)Nc1ccccc1-c1ccccc1 (stereo not drawn)	i	i	i	i
CN(CC(=O)O)Cc1cccnc1	i	i	26	i
O=C(OCc1ncc(-c2ccccc2)o1)c1ccccc1SCC(=O)N1CCCC1	i	i	i	i
O=C(CCN1c2ccccc2Sc2ccccc21)NC1=NCCS1	85.0	i	i	i
Cc1cccc(C(N)=S)c1	i	62	i	i
NNc1nc(-c2ccccc2)c2ccccc2n1	nt	nt	nt	i
CCCOc1ccc(C(=O)O)cc1	i	i	nt	i
CC(=O)Oc1ccccc1-n1c(C)nc(=O)c(-c2ccccc2)c1C	i	i	nt	-4.55
O=C(CC(C(=O)O)N(Cc1ccccc1)Cc1ccccc1)c1ccc(Cl)cc1 (stereo not drawn)	i	nt	86	-2.9
NC(N)=N/N=C/c1ccc(O)c(Cl)c1	i	i	i	i
S=c1[nH]nc2ccccn12	i	92!	i	i
C=CCn1c(Cc2ccc(O)c(Cl)c2)n[nH]c1=S	i	93	i	i
CCCCCCCCCCCCCCCCCCc1ccc(C(=O)/C=C/C(=O)O)cc1	i	i	i	nt
CSc1ncccc1C(=O)OCC(=O)Nc1ccc(NC(C)=O)cc1	i	i	i	i
C1=C[C@H]2c3ccccc3N[C@@H](c3cccc(OC4CSC4)c3)[C@H]2C1	i	i	i	i
O=C1NC(=O)C(C2(O)C(=O)Nc3c(Cl)cc(Cl)cc32)C(=O)N1 (stereo not drawn)	i	i	i	i
Cc1ccc(C2SC(=O)NC3=C2C(=O)c2ccccc23)cc1 (stereo not drawn)	i	nt	i	i
SMILES	PV pol inh	MbtI inh	Mtb MenB inh	AID504770
Cn1cc(C(=O)CSc2nnc(-c3ccoc3)c(-c3ccoc3)n2)c2ccccc21	i	i	i	i
O=C(Cn1cnc2ccccc21)Nc1ccccc1	i	i	i	i
Cc1nc2ccccc2c(=O)[nH]1	i	i	i	i
O=C(CSc1cccc[n+]1[O-])c1cccs1	i	98	nt	i
CCC(C(=O)N1CCCC1)n1nc(C)c2sc3ccccc3c2c1=O (stereo not drawn)	i	i	i	i
CCOc1ccc(C2=C(C(=O)CC)Sc3nncn3N2C(=O)CC)cc1	82	nt	nt	nt
O=C1C(SCCO)=C(SCCO)C(=O)c2ccccc21	i	91.5	i	nt
CCCCN(C)C(=O)CCC(=O)NNc1nc2ccccc2c2nc(C)nn12	81	nt	nt	nt
CN(C(=O)NCc1noc2ccccc12)c1ccccc1Cl	i	i	i	i
Cc1ccc(C)c(C(=O)NCC(C)C)c1	i	i	i	i
CCN1CCCC1CNc1cc(C)c2ccc(C)cc2n1 (stereo not drawn)	88.0	i	i	i
C=CCn1c(C)cc(C(=O)CSC2=Nc3ccccc3C3CC=NN23)c1C (stereo not drawn)	i	i	55	i
O=C(COC(=O)c1ccccc1Cl)NC1CCCC1	i	i	i	i
CN(Cc1ccccc1)C(=O)COc1ccc(S(=O)(=O)N2CCCC2)cc1	i	i	40	i
CCO/C=C1/C(=O)N(c2ccc(S(=O)(=O)N3CCOCC3)cc2)C(=O)c2ccccc21	i	i	i	i
Cc1cc(C)c(C#N)c(=O)[nH]1	i	i	i	i
O=C1Cc2ccccc2C(=O)N1c1cccc(Cl)c1	78.0	i	i	i
O=C1C2SCCN2C(=S)N1c1cccc(C(F)(F)F)c1 (stereo not drawn)	i	70.5	i	i
N#CC(C(=O)c1ccc(F)cc1)c1nc2ccccc2c(=O)[nH]1 (stereo not drawn)	i	i	nt	i
Cc1nc(C(=O)Nc2ccc(Cl)cc2)sc1C(=O)Nc1ccc(Cl)cc1	69.0	64.5	i	i
COc1cc2ccc(=O)oc2c(OC2OC(CO)C(O)C(O)C2O)c1O (stereo not drawn)	i	nt	i	i
Nc1cccc(Cl)c1O	i	57.0	i	i
CCn1c2ccccc2c2cc(NC(=O)CN3CCN(S(=O)(=O)c4ccc(OC)cc4)CC3)ccc21	i	i	i	i
CCC(C)NC(=O)c1nc2c(nnn2Cc2ccccc2Cl)c(=O)[nH]1 (stereo not drawn)	i	i	i	i
CCOC(=O)c1oc2ccccc2c1COC(=O)/C=C/c1cccs1	i	i	i	i
SMILES	PV pol inh	MbtI inh	Mtb MenB inh	AID504770
CC(C)(C)/C(O)=C/c1nc2cc(Cl)ccc2oc1=O	i	i	i	i
C=CCn1c(C)cc(C(=O)CSc2nnc3ccccn23)c1C	i	i	nt	i
Nc1nc(=Nc2ccccc2)ss1	i	nt	i	-4.2
CCN1CCN(C(c2cccnc2)c2ccc3cccnc3c2O)CC1 (stereo not drawn)	87	89	i	i
CC(C(=O)NC1CCCCCC1)n1c(=O)c2cccn2c2cccnc21 (stereo not drawn)	i	i	i	i
Cc1cc(C)c(NC(=O)CSc2nc(=O)n(Cc3ccco3)c3c2CCC3)c(C)c1	i	nt	nt	nt
COc1ccc(-n2c(C(C)N3CCCCC3)n[nH]c2=S)cc1 (stereo not drawn)	i	i	i	-5.2
CCOc1ccc(C/C(O)=C2\C(=N)CC(C)(C)CC2=O)cc1OCC	nt	i	nt	i
CCOC(=O)/C=C(\C)Sc1cc(=O)oc2ccccc12	84	i	i	i
CC(=O)N1CCN(C(=S)c2ccc(-c3cccc(Cl)c3Cl)o2)CC1	i	96.3	i	i
CCCC1NC(=S)N(c2ccccc2)N1 (stereo not drawn)	i	97.8	i	i
CC(C)NCC(O)COc1cccc2ccccc12 (stereo not drawn)	100!	i	i	i
CC(C)C(NC(=O)Cc1ccc(S(=O)(=O)N2CCOCC2)s1)c1nc2ccccc2[nH]1 (stereo not drawn)	i	i	i	i
O=C(CSc1ncnc2c1oc1ccccc12)OCc1c(F)cccc1Cl	i	i	i	i
CCc1ccccc1NC(=O)Nc1cc2sccc2n1CC	i	i	i	i
CCCOc1ccc(C(=O)CCN(C)C)cc1	i	59	i	i

Screens deposited in PubChem by ICCB-Longwood Screening Facility, Harvard Medical School.
